From PubChem BioAssay (NCATS) come the findings set out here.

Each structure is given as a SMILES string. Records with an inconclusive call do not appear. A number with no mark means an inactive call. Active and inactive are the calls of the source. The call rests on the fitted dose curve; in most records, active means well fitted curve in the direction sought with a large enough effect; inconclusive means small, poorly fitted or top-dose-only effect, or another doubt; inactive means no such curve, though single readings can be large; an effect the other way counts as inactive or inconclusive.

In test [1] the target is Aldehyde dehydrogenase, mitochondrial (Homo sapiens) (UniProt P05091). The test can be described thus: qHTS for Inhibitors of the Aldehyde Dehydrogenase Family (ALDH2) Primary screen (AID 2061308).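 Further: plate controls were vehicle for no effect and reference inhibitor for full effect; nearly all actives have a fitted effect of over 55% in size.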
Test [2] has as its target Retinaldehyde dehydrogenase 3 (Homo sapiens) (UniProt P47895). Description: qHTS for Inhibitors of the Aldehyde Dehydrogenase Family (ALDH1A3) Primary screen (AID 2061315).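 Further: plate controls were DMSO vehicle for no effect and reference inhibitor for full effect.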
Test [3] can be described thus: BET inhibitor-based combinations targeting novel dependencies in MECOM-rearranged (r) AML: MV-4-11 cell line (AID 2202233). Further: nearly all actives have a fitted effect of over 45% in size. Further: potency means the concentration at half of the fitted maximal effect. The gist of the method: (§1)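 First, 500 cells per well were seeded; next, drugs were pinned as 11-point doses; then plates sat 48 hr in the incubator; finally CellTiter-Glo was added and luminescence read, with AUC and Z-AUC computed.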
Test [4] in a line: BET inhibitor-based combinations targeting novel dependencies in MECOM-rearranged (r) AML: HNT-34 cell line (AID 2202234). Further: nearly all actives have a fitted effect of over 35% in size. Further: potency means the concentration at half of the fitted maximal effect. In a few lines: as §1
Test [5] in a line: BET inhibitor-based combinations targeting novel dependencies in MECOM-rearranged (r) AML: OCI-AML3 cell line (AID 2202232). Further: nearly all actives have a fitted effect of over 35% in size. Further: potency means the concentration at half of the fitted maximal effect. Particulars: Potency: OCI-AML3 viability. In a few lines: (§2)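 Each compound was tested at eleven concentrations on cells seeded at 500/well. After two days' incubation, ATP-based luminescence reported viability; responses relative to DMSO and blank wells yielded AUC and cell-line-centred Z-AUC.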

Test [6] is described as follows: BET inhibitor-based combinations targeting novel dependencies in MECOM-rearranged (r) AML: UCSD-AML1 cell line (AID 2202235). Further: potency means the concentration at half of the fitted maximal effect; nearly all actives have a fitted effect of over 40% in size. In a few lines:
as §1

A short description of test [7]: BET inhibitor-based combinations targeting novel dependencies in MECOM-rearranged (r) AML: AML-194 cell line (AID 2202237; further: nearly all actives have a fitted effect of over 40% in size; further: potency means the concentration at half of the fitted maximal effect). In a few lines:
as §2

Test [8] can be described thus: BET inhibitor-based combinations targeting novel dependencies in MECOM-rearranged (r) AML: SET-2 cell line (AID 2202231). Further: nearly all actives have a fitted effect of over 35% in size. Further: potency means the concentration at half of the fitted maximal effect.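 On viability: plate controls were DMSO treated cells for no effect and wells without cells for full effect.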 Particulars: SET-2 AML cells viability, CellTiter-Glo luminescence, 48 h; viability: hits give low values, concentration not given here. The gist of the method:
as §2

Test [9] is described as follows: BET inhibitor-based combinations targeting novel dependencies in MECOM-rearranged (r) AML: AML-191 cell line (AID 2202236; further: nearly all actives have a fitted effect of over 35% in size; further: potency means the concentration at half of the fitted maximal effect). In a few lines: as §2

With `COc1cc2ncnc(Nc3ccc(O)c(Br)c3)c2cc1OC`, the Potency result in test [1] and in test [2] was “inactive” each time. Besides, the Potency was 1.48 µM (active) in [3] and 5.25 µM (active) in test [4].
`COc1cc2c(cc1OC(C)C)[C@H](c1ccc(Cl)cc1)N(c1ccc(N(C)CC3CCC(N4CCN(C)C(=O)C4)CC3)cc1)C(=O)C2` (stereo partly drawn): the Potency entry in test [1] and in test [2] was “inactive” in each case. Also, the Potency in test [5] was 11.8 µM (active); in [3], 2.35 µM (active); in test [4], 3.72 µM (active); in test [6], 4.68 µM (active); in [7], 10.5 µM (active).
On to `Cc1cc(C(=O)Nc2cc(Nc3ccc4c(/C=C/c5ccccn5)n[nH]c4c3)ccc2F)n(C)n1`, for which the Potency result in [1] and in test [2] was “inactive” in each case. Besides, the Potency in [8] is 18.6 µM (active); in test [4], 7.42 µM (active); in test [6], 6.61 µM (active); in test [9] it was 16.6 µM (active).
For the molecule `CN1CC[C@@H](c2c(O)cc(O)c3c(=O)cc(-c4ccc(C(F)(F)F)cc4Cl)oc23)[C@@H]1CO`, the Potency result in test [1] and in test [2] was “inactive” each time. In test [3], the Potency is 20.9 µM (active).
As for `Cn1c(NC[C@@H](N)Cc2ccccc2)nc(-c2ccncc2)c(-c2ccc3ccccc3c2)c1=O`, the Potency entry in test [1] and in test [2] was “inactive” throughout. Also, the Potency in test [5] is 20.9 µM (active); in test [3], 20.9 µM (active); in test [4], 26.3 µM (active); in test [7] it was 26.3 µM (active).
Consider `C[C@@H](Nc1ncnc2[nH]c(-c3ccc(O)cc3)cc12)c1ccccc1`, for which the Potency entry in test [1] and in test [2] was “inactive” in each case. Besides, the Potency in [8] is 5.25 µM (active); in test [3], 14.8 µM (active); in test [4], 14.8 µM (active); in [9], 14.8 µM (active).
Take `CNCc1ccc(-c2cc(-c3nc(-c4ccc(S(=O)(=O)C(C)C)cc4)cnc3N)on2)cc1`: the Potency entry in [1], in test [2] and in [5] was “inactive” throughout. Further, the Potency in [6] is 0.742 µM (active).
`C[C@H]1[C@H](C)CC[C@]2(C(=O)O)CC[C@]3(C)C(=CC[C@@H]4[C@@]5(C)C[C@@H](O)[C@H](O)[C@@](C)(CO)[C@@H]5CC[C@]43C)[C@H]12`: the Potency entry in test [1], in [2], in test [3], in [4], in test [9] and in test [7] was “inactive” each time. Besides, in test [8], the viability was 104%.
